# Inconclusive results are not listed. The list shows a part of the results. A call without a number means that no potency is given here. Activity calls are given as the source filed them. Unless noted, the call rests on the fitted dose curve; in most records, active means well fitted curve in the direction sought with a large enough effect; inconclusive means small, poorly fitted or top-dose-only effect, or another doubt; inactive means no such curve, though single readings can be large; an effect the other way counts as inactive or inconclusive.
# Key:
# Furin (Homo sapiens) = Furin (Homo sapiens) (UniProt P09958); test: Furin counterscreen qHTS for Zika virus inhibitors (AID 1347149); further: nearly all actives have a fitted effect of over 70% in size; further: potency means the concentration at half of the fitted maximal effect;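 on activity change, negative = inhibition: purified recombinant full-length human furin enzyme at 5 nM; fluorescence gain from furin cutting a BOC-RVRR-AMC peptide substrate over 15 min; top concentration of the series differs between compounds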
# How it was run: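 Counterscreen measures cleavage of 2 microM BOC-RVRR-AMC, below its ~15 microM Km, by 5 nM full-length human furin at pH 7.0 after a 15-min compound preincubation. Inhibition derives from the 15-min fluorescence increase at 37C.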
# [1] = Confirmatory screen GU Rhodamine qHTS for Zika virus inhibitors qHTS (AID 1347157); further: nearly all actives have a fitted effect of over 70% in size; further: potency means the concentration at half of the fitted maximal effect
# How it was run: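 Buffer 10 mM Tris-HCl pH 8.0, 0.01% Tween 20. Unlinked protease 25 nM; compound preincubation 15 min, RT, protected from light. Substrate Rhod110, 1.5 microM; ~15% conversion in 15 min.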
# [2] = ZIKV-mCherry secondary qHTS for Zika virus inhibitors (AID 1347158); further: potency means the concentration at half of the fitted maximal effect; on activity change, negative = inhibition: top concentration of the series differs between compounds
# How it was run: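 Percent infection is the share of Hoechst-identified Vero nuclei with mCherry signal above 450 RFU (3 SD over negative controls). Cells were infected with recombinant ZIKV-mCherry at MOI 1 after compound addition and imaged 48–72 h later.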
# [3] = Confirmatory screen NINDS Rhodamine qHTS for Zika virus inhibitors (AID 1347161); further: nearly all actives have a fitted effect of over 60% in size; further: potency means the concentration at half of the fitted maximal effect;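 on activity change, negative = inhibition: purified Zika NS2B-NS3 protease with linked NS2B cofactor domain and Rhodamine110 peptide substrate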
# How it was run: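 Single-chain NS2B-NS3 protease, 25 nM, pH 8.0; compounds preincubated 15 min. Activity: Rhodamine110 release from 1.5 microM substrate over 15 min, room temperature, data fitted to 4-parameter Hill.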
# [4] = system: Zika virus NS2B-NS3 protease (linked); test: 384 well plate NINDS AMC confirmatory qHTS for Zika virus inhibitors (AID 1347163); further: nearly all actives have a fitted effect of over 50% in size; further: potency means the concentration at half of the fitted maximal effect;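 on activity change, negative = inhibition: fluorescence of AMC released from Ac-VKTGKR-AMC peptide cleaved by the protease; top concentration of the series differs between compounds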
# How it was run: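 Fluorescence at 355/460 nm was read after 25 minutes of cleavage of 30 microM Ac-VKTGKR-AMC at room temperature, in the dark. Before substrate addition, compounds (up to 1 mM final) sat ~15 minutes with 5, 30 or 60 nM linked protease. Signals were normalized to no-enzyme and no-inhibitor wells.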
# [5] = system: Zika virus NS2B-NS3 protease (linked construct); test: 384 well plate NINDS Rhodamine confirmatory qHTS for Zika virus inhibitors (AID 1347164);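 further: fluorescence from protease cleavage of Ac-LKRR-rhodamine 110 substrate; potency means the concentration at half of the fitted maximal effect; nearly all actives have a fitted effect of over 65% in size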
# How it was run: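 Enzyme (final 5/30/60 nM) + cpd (DMSO), ~15 min; add Ac-LKRR-Rd 10 microM final; 25 min RT, dark; FI ex 485/em 538; normalized to no-enzyme, no-inhibitor ctrls; aprotinin intraplate ctrl.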
# [6] = Tertiary RLuc qRT-PCR qHTS assay for Zika virus inhibitors (AID 1347169); further: top concentration of the series differs between compounds; nearly all actives have a fitted effect of over 55% in size
# How it was run: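 Vero, 1,000 cells/well, o/n 37 C; cpd pinned in DMSO; ZIKV-RLuc Cambodian, MOI 1-2, 48-72 h 37 C; live-cell RLuc substrate, lum read at 1-1.5 h.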
# [7] = system: Zika virus NS2B-NS3 protease (linked construct); test: Confirmatory screen NINDS AMC qHTS for Zika virus inhibitors (AID 1347152);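 further: AMC fluorescence gain from cleaved Bz-Nle-KRR-AMC substrate over 15 min; top concentration of the series differs between compounds; nearly all actives have a fitted effect of over 70% in size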
# How it was run: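 Enzyme (1 nM, linked construct) was preincubated with compound for 15 minutes at room temperature in 10 mM Tris-HCl pH 8.0 with 0.01% Tween 20. Bz-Nle-Lys-Arg-Arg-AMC was then added to 10 microM, and AMC fluorescence was recorded immediately and after 15 minutes.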
# [8] = system: Zika virus NS2B-NS3 protease (unlinked complex); test: Confirmatory screen GU AMC qHTS for Zika virus inhibitors (AID 1347153); further: nearly all actives have a fitted effect of over 70% in size
# How it was run: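 Noncovalent NS2B hydrophilic domain/NS3 protease complex (25 nM) in 10 mM Tris-HCl pH 8.0, 0.01% Tween 20 was preincubated 15 min at room temperature with compounds. Then 10 µM AMC substrate (Km 18.3 µM) was added; fluorescence was read over 15 min and fitted to a 4-parameter Hill equation.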
# [9] = biological target: DNA repair nuclease/redox regulator APEX1 (Homo sapiens) (UniProt P27695); test: Confirmation qHTS Assay for Inhibitors of the Human Apurinic/apyrimidinic Endonuclease 1 (APE1) (AID 2572); conditions: purified APE1, fluorogenic abasic-site DNA cleavage; further: potency means the concentration at half of the fitted maximal effect; nearly all actives have a fitted effect of over 30% in size
# How it was run: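 Cleavage of a tetrahydrofuran abasic site in a 50 nM (final) TAMRA/BHQ-2 duplex was tracked by rising fluorescence, measured in kinetic mode; reaction progress computed from the first-to-third read difference.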
# [10] = biological target: DNA repair nuclease/redox regulator APEX1 (Homo sapiens) (UniProt P27695); test: qHTS FP-Based Assay for Inhibitors of the Human Apurinic/apyrimidinic Endonuclease 1 (APE1) (AID 2573)
# Description: The apurinic/apyrimidinic endonuclease APE1 is the primary mammalian enzyme responsible for the removal of abasic (or AP) sites in DNA and functions centrally in the base excision DNA repair (BER) pathway. […] Thus, targeting APE1 could improve the efficacy of current treatment paradigms by promoting selective sensitization or protection of diseased and normal cells, respectively.
# In order to gain insight into the mode of action of confirmed APE1 inhibitors, we implemented a miniaturized fluorescence polarization assay designed to report on compounds which competitively displace ds-DNA substrate. The fluorescence polarization assay has been implemented in 384- and 1536-well format for binding of TAMRA-labeled double-stranded DNA probe not containing a quencher. The binding of protein to DNA is inhibited by ATA, a general inhibitor of APE1 activity.
# See also related primary fluorogenic assay (AID 2517). […]
# Three uL of enzyme were dispensed to 1536-well Greiner black solid bottom plates. […] The plates were immediately transferred into ViewLux High-throughput CCD imager (Perkin-Elmer) in order to measure the reaction progress in kinetic mode (three reads every 60 seconds) using 525 nm excitation and 598 nm emission fluorescence protocol. The fluorescence intensity difference between the third and the first time points was used to compute reaction progress.
# [11] = Primary qHTS for small molecule stabilizers of the endoplasmic reticulum resident proteome: Secreted ER Calcium Modulated Protein (SERCaMP) assay (AID 1508630)
# How it was run: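 The SH-SY5Y reporter protocol was run at 3 concentrations up to 38.3 uM (primary) or 11 concentrations (follow-up): 16 h compound, 100 nM thapsigargin for 4 h, then extracellular luciferase luminescence.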
# [12] = biological target: Cytochrome P450 3A4 (Homo sapiens) (UniProt P08684); test: qHTS Assay for Activators of Cytochrome P450 3A4 (AID 885); further: nearly all actives have a fitted effect of over 65% in size
# How it was run: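 CYP3A4 activity: Luciferin-PPXE O-dealkylation, 25uM substrate, 200mM KPO4, RT throughout. Read-out is luciferase luminescence; higher values reflect activation.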
# [13] = Confirmation and Secondary Assay for Modulators of Hemoglobin Beta Chain Splicing at IVS2 654 locus (AID 910);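 further: HeLa cells stably carrying EGFP split by mutant beta-globin IVS2-654 intron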
# How it was run: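 HeLa cells stably expressing EGFP interrupted by β-globin IVS2-654 intron, seeded overnight in Opti-MEM/2% FCS, then treated 2 days at 37 °C. Restored splicing read as total peak GFP intensity per well by laser scanning cytometry (488 nm excitation, 500–520 nm emission); 500 nM antisense PNA as control.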
# [14] = Confirmation and Secondary Assay for Modulators of Hemoglobin Beta Chain Splicing at IVS2 705 locus (AID 930);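 further: HeLa cells stably expressing the EGFP-705 splicing reporter; GFP fluorescence per well restored by corrected splicing of the IVS2-705 intron in EGFP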
# How it was run: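 HeLa cells stably carrying EGFP interrupted by mutant beta-globin intron 2 (IVS2-705) treated 2 days at 37C with compound; 500 nM antisense PNA as control. Correct splicing read as total peak GFP intensity per well by laser-scanning cytometry.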
# [15] = qHTS Assay for Lipid Storage Modulators (AID 1519; calls by dose curve); conditions: Drosophila S3 cells, BODIPY lipid droplet/cell ratio, laser cytometry, cells loaded with oleic acid
# How it was run: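 Cells seeded at 5,000 per well were treated with compounds over a concentration series and loaded with oleic acid (400 uM, as added). Lipid droplet fluorescence (488 nm excitation, 500-530 nm channel) was read by laser-scanning cytometry and normalized to 20 uM Triacsin C.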
# [16] = biological target: Tyrosyl-DNA phosphodiesterase 1 (Homo sapiens) (UniProt Q9NUW8); test: Confirmation Assay for Inhibitors of Tyrosyl-DNA Phosphodiesterase (TDP1) (AID 489007); conditions: recombinant human TDP1 enzymatic activity, dose-response; further: potency means the concentration at half of the fitted maximal effect; nearly all actives have a fitted effect of over 40% in size
# How it was run: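 AlphaScreen assay of tyrosine-FITC cleavage from a biotinylated DNA substrate (15 nM) by E. coli-expressed human Tdp1 (1 nM). Sequence: compound preincubation 15 min, reaction 5 min, bead detection 10 min, all at room temperature. No-enzyme wells give maximum signal.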
# Furin (Homo sapiens), sequence (P09958 whole entry, looked up): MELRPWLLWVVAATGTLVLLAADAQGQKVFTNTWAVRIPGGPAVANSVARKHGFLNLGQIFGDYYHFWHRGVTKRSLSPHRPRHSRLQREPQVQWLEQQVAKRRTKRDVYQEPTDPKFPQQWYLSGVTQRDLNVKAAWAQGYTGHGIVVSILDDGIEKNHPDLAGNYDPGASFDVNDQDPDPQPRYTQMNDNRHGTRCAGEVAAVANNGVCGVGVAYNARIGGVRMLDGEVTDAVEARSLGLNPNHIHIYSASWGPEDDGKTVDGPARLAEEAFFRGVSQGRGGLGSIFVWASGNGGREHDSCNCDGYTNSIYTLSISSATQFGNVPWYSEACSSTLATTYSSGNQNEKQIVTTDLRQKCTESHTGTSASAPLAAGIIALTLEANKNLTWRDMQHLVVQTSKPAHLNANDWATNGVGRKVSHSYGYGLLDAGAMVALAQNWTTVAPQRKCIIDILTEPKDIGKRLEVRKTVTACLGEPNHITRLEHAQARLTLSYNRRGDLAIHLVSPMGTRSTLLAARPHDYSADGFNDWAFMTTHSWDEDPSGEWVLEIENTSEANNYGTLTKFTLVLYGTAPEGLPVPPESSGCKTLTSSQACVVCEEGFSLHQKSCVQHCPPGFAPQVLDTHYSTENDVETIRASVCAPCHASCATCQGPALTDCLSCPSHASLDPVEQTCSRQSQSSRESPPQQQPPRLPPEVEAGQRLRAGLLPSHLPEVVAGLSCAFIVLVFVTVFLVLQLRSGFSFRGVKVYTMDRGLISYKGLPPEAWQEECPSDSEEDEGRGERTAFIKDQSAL
# DNA repair nuclease/redox regulator APEX1 (Homo sapiens), sequence (P27695 whole entry, looked up): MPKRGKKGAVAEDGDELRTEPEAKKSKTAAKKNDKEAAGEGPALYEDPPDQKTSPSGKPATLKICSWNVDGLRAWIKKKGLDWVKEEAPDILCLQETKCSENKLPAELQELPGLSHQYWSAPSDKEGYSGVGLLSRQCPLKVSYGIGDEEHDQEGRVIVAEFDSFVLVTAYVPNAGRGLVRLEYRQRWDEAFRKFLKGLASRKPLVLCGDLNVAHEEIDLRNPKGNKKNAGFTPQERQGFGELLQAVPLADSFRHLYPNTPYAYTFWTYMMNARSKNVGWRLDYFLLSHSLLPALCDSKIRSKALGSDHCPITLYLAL
# Tyrosyl-DNA phosphodiesterase 1 (Homo sapiens), sequence (Q9NUW8 whole entry, looked up): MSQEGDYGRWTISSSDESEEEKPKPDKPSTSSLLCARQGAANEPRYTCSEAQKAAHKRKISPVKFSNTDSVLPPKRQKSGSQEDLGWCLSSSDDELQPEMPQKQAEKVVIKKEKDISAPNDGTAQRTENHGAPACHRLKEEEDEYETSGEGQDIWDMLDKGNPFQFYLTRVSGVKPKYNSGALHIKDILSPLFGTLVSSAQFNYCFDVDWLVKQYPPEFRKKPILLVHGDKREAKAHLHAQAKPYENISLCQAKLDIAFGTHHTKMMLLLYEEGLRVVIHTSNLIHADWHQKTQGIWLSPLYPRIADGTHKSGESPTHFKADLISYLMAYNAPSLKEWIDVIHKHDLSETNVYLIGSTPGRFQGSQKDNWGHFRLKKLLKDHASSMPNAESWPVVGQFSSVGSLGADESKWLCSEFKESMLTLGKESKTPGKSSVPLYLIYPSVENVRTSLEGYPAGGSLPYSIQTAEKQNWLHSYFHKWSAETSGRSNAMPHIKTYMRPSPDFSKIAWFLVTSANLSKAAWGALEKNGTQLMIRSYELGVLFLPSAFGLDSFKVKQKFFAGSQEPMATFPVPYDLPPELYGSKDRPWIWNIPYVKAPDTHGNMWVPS
# Cytochrome P450 3A4 (Homo sapiens), sequence (P08684 whole entry, looked up): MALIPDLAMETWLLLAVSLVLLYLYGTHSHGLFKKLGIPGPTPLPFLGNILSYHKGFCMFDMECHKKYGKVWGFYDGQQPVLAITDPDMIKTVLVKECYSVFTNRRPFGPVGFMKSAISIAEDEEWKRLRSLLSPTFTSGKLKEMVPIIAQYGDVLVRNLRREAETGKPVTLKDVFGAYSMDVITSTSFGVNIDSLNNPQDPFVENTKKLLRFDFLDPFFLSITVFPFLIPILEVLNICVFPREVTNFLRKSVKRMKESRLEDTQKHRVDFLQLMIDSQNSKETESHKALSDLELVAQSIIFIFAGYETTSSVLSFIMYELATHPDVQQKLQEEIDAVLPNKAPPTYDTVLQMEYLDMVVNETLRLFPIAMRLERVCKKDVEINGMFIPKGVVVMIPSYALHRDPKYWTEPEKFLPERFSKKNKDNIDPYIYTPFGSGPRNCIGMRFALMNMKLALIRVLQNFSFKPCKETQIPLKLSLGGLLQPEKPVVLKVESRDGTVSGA
smiles,measurement,setting,value
COc1cc(C2Nc3ccccc3-c3nnc(SCc4ccc(Cl)cc4)nc3O2)ccc1OCC(=O)O (stereo not drawn),Potency,Furin (Homo sapiens),inactive
same,Potency,[1],28.2 µM (active)
same,Potency,[2],inactive
same,Potency,[3],25.1 µM (active)
same,Potency,[4],282 µM (active)
same,Potency,[5],79.4 µM (active)
same,Potency,[6],inactive
CCOC(=O)c1c(-c2ccccc2)oc2ccc(NS(=O)(=O)c3ccc(C(C)C)cc3)cc12,Potency,Furin (Homo sapiens),46.9 µM (active)
same,Potency,[1],inactive
Cc1ccc(NC(=O)c2ccc3c(O)c(S(=O)(=O)c4ccc(Cl)cc4)c(=O)[nH]c3c2)cc1,Potency,Furin (Homo sapiens),inactive
same,Potency,[1],22.4 µM (active)
same,Potency,[2],inactive
same,Potency,[3],6.31 µM (active)
same,Potency,[4],251 µM (active)
same,Potency,[5],35.5 µM (active)
same,Potency,[6],inactive
O=C(O)c1ccc(-c2ccc(C(F)(F)F)cc2)cc1,Potency,Furin (Homo sapiens),inactive
same,Potency,[7],inactive
same,Potency,[8],inactive
same,Potency,[6],inactive
COC(=O)C1=C(c2ccccc2)c2ccccc2S(=O)(=O)N1CC(=O)Nc1ccccc1C(F)(F)F,Potency,Furin (Homo sapiens),inactive
same,Potency,[1],inactive
same,Potency,[3],inactive
O=C(O)c1ccc2c(ccc3nn(-c4ccc(/C=C/c5ccc(-n6nc7ccc8cc(C(=O)O)ccc8c7n6)cc5[S+](=O)([O-])[O-])c([S+](=O)([O-])[O-])c4)nc32)c1,Potency,Furin (Homo sapiens),inactive
same,Potency,[1],2.82 µM (active)
same,Potency,[2],4.47 µM (active)
same,Potency,[4],inactive
same,Potency,[6],inactive
O=c1c(O)c(Br)ccc2c(Br)c(O)c(O)c(O)c12,Potency,[9],0.316 µM (active)
same,outcome,[10],inactive
same,Potency,Furin (Homo sapiens),23.5 µM (active)
same,Potency,[1],39.8 µM (active)
same,Potency,[2],inactive
same,Potency,[4],158 µM (active)
same,Potency,[5],89.1 µM (active)
same,Potency,[6],inactive
same,Potency,[11],inactive
COc1ccc(S(=O)(=O)c2c(Nc3c(C)cccc3C)sc(C(=O)c3ccc4c(c3)OCO4)c2N)cc1,Potency,Furin (Homo sapiens),23.5 µM (active)
same,Potency,[1],inactive
same,Potency,[3],inactive
O=c1c(-c2cc(O)c(O)c(O)c2)coc2cc(O)c(O)c(O)c12,Potency,[12],inactive
same,outcome,[13],inactive
same,outcome,[14],inactive
same,"activity change, negative = inhibition",[15]; at 57.5 µM (top of the series),15.6% (inactive)
same,max response,[15]; measured here: cell count channel max response,7.38%
same,max response,[15]; measured here: lipid channel max response,21.8%
same,Potency,[16],0.282 µM (active)
same,Potency,Furin (Homo sapiens),inactive
same,Potency,[1],22.4 µM (active)
same,Potency,[2],inactive
same,Potency,[3],12.6 µM (active)
same,Potency,[4],316 µM (active)
O=C(Nc1ccc(C(=O)OCc2cc(=O)n3c4c(sc3n2)CCCC4)cc1)c1cccc(F)c1,Potency,Furin (Homo sapiens),46.9 µM (active)
same,Potency,[1],inactive
same,Potency,[3],inactive
O=C(Nc1cccc(C(=O)OCc2cc(=O)n3c4c(sc3n2)CCCC4)c1)c1ccc(Cl)cc1,Potency,Furin (Homo sapiens),52.7 µM (active)
same,Potency,[1],inactive
same,Potency,[3],inactive
same,Potency,[6],inactive
CCOc1ccc(C(=O)Nc2ccccc2C(=O)OCc2cc(=O)n3nc(C4CC4)sc3n2)cc1,Potency,Furin (Homo sapiens),inactive
same,Potency,[1],inactive
same,Potency,[3],inactive
same,Potency,[6],inactive
Cc1ccc2nc(NS(=O)(=O)c3ccc(Cl)cc3)c(Nc3ccc(C(=O)O)cc3)nc2c1,Potency,Furin (Homo sapiens),inactive
same,Potency,[1],3.55 µM (active)
same,Potency,[3],3.16 µM (active)
same,Potency,[4],141 µM (active)
same,Potency,[5],12.6 µM (active)
